We go through 27 compounds from PubChem BioAssay (EPA / NIEHS).

Active and inactive are the calls of the source. The calls were made as follows: active = hit-call score of the fitted dose curve at least 0.9, where 1 is the maximum; inactive = score below 0.9.

Cytochrome P450 3A7 (Homo sapiens), sequence (P24462 whole entry, looked up): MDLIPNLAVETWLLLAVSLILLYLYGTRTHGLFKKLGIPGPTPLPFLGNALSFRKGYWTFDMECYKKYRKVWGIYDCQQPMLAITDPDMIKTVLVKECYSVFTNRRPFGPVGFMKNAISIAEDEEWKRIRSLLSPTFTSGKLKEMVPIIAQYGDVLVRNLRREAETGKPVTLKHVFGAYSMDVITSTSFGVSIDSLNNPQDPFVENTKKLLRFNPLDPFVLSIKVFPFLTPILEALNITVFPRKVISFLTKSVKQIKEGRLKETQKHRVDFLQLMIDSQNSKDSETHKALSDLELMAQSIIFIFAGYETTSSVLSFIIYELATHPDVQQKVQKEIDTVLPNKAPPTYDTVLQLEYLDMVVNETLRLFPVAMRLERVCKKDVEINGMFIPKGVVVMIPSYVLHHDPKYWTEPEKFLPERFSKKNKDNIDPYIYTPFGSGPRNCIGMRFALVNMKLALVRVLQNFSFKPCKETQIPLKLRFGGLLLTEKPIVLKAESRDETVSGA

Read-out in the first test: Early growth response protein 1 (EGR1) transcription factor, EGR1 (gene 1958)
Put plainly: LTEA_HepaRG_EGR1: Life Technologies and Expression Analysis (LTEA) Assay for Early growth response protein 1 (EGR1) transcription factor using HepaRG (AID 2283490). The note with it: mRNA level, 48 h; actives raise or lower the signal. A digest of the protocol:
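HepaRG, 48 h exposure, 8-pt half-log series from 100 uM, 0.5% DMSO vehicle; EGR1 transcript by TaqMan qRT-PCR (Fluidigm array), housekeeping-normalized; bidirectional fit relative to DMSO baseline.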
For the compound `O=C(O)c1ccccc1`, the outcome was inactive.
Consider `CCOC(=O)COc1cc(-n2ncc(C(F)(F)F)c(C)c2=O)c(F)cc1Cl`, for which the outcome was inactive.
`CCOC(=O)c1ccc(O)cc1`: the call was inactive.
As for `O=C(Nc1ccc([N+](=O)[O-])cc1Cl)c1cc(Cl)ccc1O`, the AC50 is 1.76 µM (active).
For the compound `Cc1nn(C)c(Oc2ccccc2)c1C=NOCc1ccc(C(=O)OC(C)(C)C)cc1`, the AC50 is 1.22 µM (active).
With `CCCCCCC(C)OC(=O)COc1nc(F)c(Cl)c(N)c1Cl` (stereo not given), the outcome was inactive.
Still for that read-out and setting: the same measure for `CCCCC(CC)COC(=O)c1ccccc1C(=O)O` (stereo not given): “inactive”.
Same read-out and setting: as for `COc1c(Cl)ccc(Cl)c1C(=O)O`, the entry is “inactive”.
Regarding `CC(=O)[C@H]1CC[C@H]2[C@@H]3CCC4=CC(=O)CC[C@]4(C)[C@H]3CC[C@]12C`, the AC50 is 50 µM (active).
`CCC(C)OC(=O)N1CCCCC1CCO` (stereo not given): the compound was classed as inactive.
Same read-out and setting: the same measure for `CC(=O)S[C@@H]1CC2=CC(=O)CC[C@]2(C)[C@H]2CC[C@@]3(C)[C@@H](CC[C@@]34CCC(=O)O4)[C@H]12`: “inactive”.
Same read-out and setting: the same measure for `CCCCCOC(=O)COc1cc(N2C(=O)C3=C(CCCC3)C2=O)c(F)cc1Cl`: “inactive”.
In the case of `S=C([S-])NCCNC(=S)[S-].[Mn+2]`, the AC50 is 6.62 µM (active).
Regarding `CCCCOC(=O)C(C)Oc1ccc(Oc2ccc(C(F)(F)F)cn2)cc1` (stereo not given), the compound was called inactive.
In the case of `CCCCOCCOCCOCc1cc2c(cc1CCC)OCO2`, the call was inactive.
On the same count and under the same terms, the same measure for `CC1(C)C(C=C(Cl)Cl)C1C(=O)OCc1cccc(Oc2ccccc2)c1` (stereo not given): “inactive”; for `COC(=O)c1ccc(I)cc1S(=O)(=O)NC(=O)Nc1nc(C)nc(OC)n1`: “inactive”.
Still for that read-out and setting: as for `c1ccc(Nc2ccccc2)cc1`, the entry is “inactive”.
Turning to `CCCCOC(=O)[C@@H](C)Oc1ccc(Oc2ccc(C(F)(F)F)cn2)cc1`, the result was inactive.
Same read-out and setting: the same measure for `CCCN(CCC)c1c([N+](=O)[O-])cc(C(F)(F)F)c(N)c1[N+](=O)[O-]`: “inactive”; for `C[C@]12C[C@H](O)[C@H]3[C@@H](CCC4=CC(=O)CC[C@@]43C)[C@@H]1CC[C@@H]2C(=O)CO`: “inactive”.
On the same count and under the same terms, the same measure for `COCCO`: “inactive”; for `CCCN(CCC)C(=O)SCC`: “inactive”; for `c1ccc2[nH]c(-c3cscn3)nc2c1`: “inactive”.
The same measure, in the same setting: as for `CC(C)CCCCCCc1ccc(O)cc1`, the entry is “inactive”.
On to `C[C@]12CC[C@@H]3c4ccc(O)cc4C[C@@H](CCCCCCCCCS(=O)CCCC(F)(F)C(F)(F)F)[C@H]3[C@@H]1CC[C@@H]2O` (stereo not given in full), for which the AC50 is 0.119 µM (active).
As to `N[C@@H](Cc1cc(I)c(Oc2ccc(O)c(I)c2)c(I)c1)C(=O)O`, the result was inactive.

Read-out in another test: Ezrin (EZR), EZR (gene 7430)
Kind of test: LTEA_HepaRG_EZR: Life Technologies and Expression Analysis (LTEA) Assay for Ezrin (EZR) using HepaRG (AID 2283491). Particulars: mRNA level, 48 h; actives raise or lower the signal. A digest of the protocol:
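Differentiated human HepaRG cells, 48 h after plating, were exposed in serum-free induction medium for 48 hours to eight half-log concentrations up to 100 uM in 0.5% DMSO. EZR mRNA was measured by TaqMan qRT-PCR, normalized to ACTB, GAPDH and POLR2A, and fitted bidirectionally against DMSO.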
Regarding `O=C(O)c1ccccc1`, the compound was classed as inactive.
Still for that read-out and setting: as for `CCOC(=O)COc1cc(-n2ncc(C(F)(F)F)c(C)c2=O)c(F)cc1Cl`, the entry is “inactive”.
Still for that read-out and setting: as for `CCOC(=O)c1ccc(O)cc1`, the entry is “inactive”; as for `O=C(Nc1ccc([N+](=O)[O-])cc1Cl)c1cc(Cl)ccc1O`, “inactive”.
Turning to `Cc1nn(C)c(Oc2ccccc2)c1C=NOCc1ccc(C(=O)OC(C)(C)C)cc1`, the AC50 was 3.29 µM (active).
Regarding `CCCCCCC(C)OC(=O)COc1nc(F)c(Cl)c(N)c1Cl` (stereo not given), the outcome was inactive.
As to `CCCCC(CC)COC(=O)c1ccccc1C(=O)O` (stereo not given), the result was inactive.
On the same count and under the same terms, as for `COc1c(Cl)ccc(Cl)c1C(=O)O`, the entry is “inactive”.
The same measure, in the same setting: the same measure for `CC(=O)[C@H]1CC[C@H]2[C@@H]3CCC4=CC(=O)CC[C@]4(C)[C@H]3CC[C@]12C`: “inactive”; for `CCC(C)OC(=O)N1CCCCC1CCO` (stereo not given): “inactive”.
As to `CC(=O)S[C@@H]1CC2=CC(=O)CC[C@]2(C)[C@H]2CC[C@@]3(C)[C@@H](CC[C@@]34CCC(=O)O4)[C@H]12`, the AC50 is 0.387 µM (active).
Take `CCCCCOC(=O)COc1cc(N2C(=O)C3=C(CCCC3)C2=O)c(F)cc1Cl`: the compound was called inactive.
Take `S=C([S-])NCCNC(=S)[S-].[Mn+2]`: the call was inactive.
On the same count and under the same terms, the same measure for `CCCCOC(=O)C(C)Oc1ccc(Oc2ccc(C(F)(F)F)cn2)cc1` (stereo not given): “inactive”.
Take `CCCCOCCOCCOCc1cc2c(cc1CCC)OCO2`: the call was inactive.
For `CC1(C)C(C=C(Cl)Cl)C1C(=O)OCc1cccc(Oc2ccccc2)c1` (stereo not given), the compound was classed as inactive.
Same read-out and setting: the same measure for `COC(=O)c1ccc(I)cc1S(=O)(=O)NC(=O)Nc1nc(C)nc(OC)n1`: “inactive”; for `c1ccc(Nc2ccccc2)cc1`: “inactive”.
Take `CCCCOC(=O)[C@@H](C)Oc1ccc(Oc2ccc(C(F)(F)F)cn2)cc1`: the compound was called inactive.
For `CCCN(CCC)c1c([N+](=O)[O-])cc(C(F)(F)F)c(N)c1[N+](=O)[O-]`, the compound was classed as inactive.
With `C[C@]12C[C@H](O)[C@H]3[C@@H](CCC4=CC(=O)CC[C@@]43C)[C@@H]1CC[C@@H]2C(=O)CO`, the compound was called inactive.
Consider `COCCO`, for which the call was inactive.
With `CCCN(CCC)C(=O)SCC`, the compound was classed as inactive.
The same measure, in the same setting: the same measure for `c1ccc2[nH]c(-c3cscn3)nc2c1`: “inactive”; for `CC(C)CCCCCCc1ccc(O)cc1`: “inactive”; for `C[C@]12CC[C@@H]3c4ccc(O)cc4C[C@@H](CCCCCCCCCS(=O)CCCC(F)(F)C(F)(F)F)[C@H]3[C@@H]1CC[C@@H]2O` (stereo not given in full): “inactive”.
Still for that read-out and setting: as for `N[C@@H](Cc1cc(I)c(Oc2ccc(O)c(I)c2)c(I)c1)C(=O)O`, the entry is “inactive”.

Read-out in another test: Cytochrome P450 3A7 (Homo sapiens) (UniProt P24462)
Put plainly: LTEA_HepaRG_CYP3A7: Life Technologies and Expression Analysis (LTEA) Assay for CYP3A7 using HepaRG (AID 2283492). Particulars: mRNA level, 48 h; actives raise or lower the signal. A digest of the protocol:
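qRT-PCR of CYP3A7 in HepaRG lysates after 48 h treatment; concentration-response (8 points, max 100 uM) analysed bidirectionally relative to 0.5% DMSO controls.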
As for `O=C(O)c1ccccc1`, the call was inactive.
On to `CCOC(=O)COc1cc(-n2ncc(C(F)(F)F)c(C)c2=O)c(F)cc1Cl`, for which the AC50 is 28.9 µM (active).
Take `CCOC(=O)c1ccc(O)cc1`: the outcome was inactive.
As for `Cc1nn(C)c(Oc2ccccc2)c1C=NOCc1ccc(C(=O)OC(C)(C)C)cc1`, the AC50 was 1.37 µM (active).
Regarding `CCCCCCC(C)OC(=O)COc1nc(F)c(Cl)c(N)c1Cl` (stereo not given), the result was inactive.
On the same count and under the same terms, as for `COc1c(Cl)ccc(Cl)c1C(=O)O`, the entry is “inactive”.
Regarding `CC(=O)[C@H]1CC[C@H]2[C@@H]3CCC4=CC(=O)CC[C@]4(C)[C@H]3CC[C@]12C`, the AC50 is 30.1 µM (active).
`CCC(C)OC(=O)N1CCCCC1CCO` (stereo not given): the compound was called inactive.
`CCCCCOC(=O)COc1cc(N2C(=O)C3=C(CCCC3)C2=O)c(F)cc1Cl`: the outcome was inactive.
As for `S=C([S-])NCCNC(=S)[S-].[Mn+2]`, the AC50 was 3.49 µM (active).
`CCCCOC(=O)C(C)Oc1ccc(Oc2ccc(C(F)(F)F)cn2)cc1` (stereo not given): the result was inactive.
Turning to `CC1(C)C(C=C(Cl)Cl)C1C(=O)OCc1cccc(Oc2ccccc2)c1` (stereo not given), the AC50 was 18.3 µM (active).
As to `COC(=O)c1ccc(I)cc1S(=O)(=O)NC(=O)Nc1nc(C)nc(OC)n1`, the outcome was inactive.
On the same count and under the same terms, as for `c1ccc(Nc2ccccc2)cc1`, the entry is “inactive”; as for `CCCCOC(=O)[C@@H](C)Oc1ccc(Oc2ccc(C(F)(F)F)cn2)cc1`, “inactive”; as for `CCCN(CCC)c1c([N+](=O)[O-])cc(C(F)(F)F)c(N)c1[N+](=O)[O-]`, “inactive”.
In the case of `C[C@]12C[C@H](O)[C@H]3[C@@H](CCC4=CC(=O)CC[C@@]43C)[C@@H]1CC[C@@H]2C(=O)CO`, the AC50 was 50 µM (active).
As to `COCCO`, the call was inactive.
The same measure, in the same setting: the same measure for `CCCN(CCC)C(=O)SCC`: “inactive”.
Consider `CC(C)CCCCCCc1ccc(O)cc1`, for which the call was inactive.
As for `C[C@]12CC[C@@H]3c4ccc(O)cc4C[C@@H](CCCCCCCCCS(=O)CCCC(F)(F)C(F)(F)F)[C@H]3[C@@H]1CC[C@@H]2O` (stereo not given in full), the AC50 was 24.9 µM (active).
